NTR1 ag: agonists of human NTR1, primary screen, imaging, U2OS cells, beta-arrestin-GFP, high content; Neurotensin receptor type 1 (Homo sapiens), P30989; activation, % at 20 µM; NTR1-U2OS beta-arrestin-GFP spot imaging, agonist mode; hit rate 0.17% among 330,000;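 active means activation at or above 40% of the spot to cytoplasm intensity ratio, with at least 20 cells analyzed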;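 further: 0% = DMSO without peptide and 100% = 100 nM NTR1 peptide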
ANO1 activ: TMEM16A chloride channel activators or potentiators, primary screen, cell-based, HTS. HEK293 TMEM16A/YFP-H148Q/I152L, iodide quench fluorescence; active compounds read low. hit rate 0.3% among 340,000. B-score at 10 µM. Anoctamin-1 (Mus musculus), Q8BHY3. AID 623877, 2012;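 active means fluorescence-ratio B-score plate-corrected deviation score at least 3 library SD below zero, with starting fluorescence score within 5 deviations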;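 further: channel opened by trigger with iodide after compound preincubation; score built on the fluorescence ratio of max minus min over baseline; more negative score means more quench and so TMEM16A activation or potentiation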
TMEM16A inh: TMEM16A chloride channel inhibitors, primary screen, cell-based, HTS; Anoctamin-1 (Mus musculus), Q8BHY3; HEK293 TMEM16A/YFP iodide influx fluorescence, ionomycin; normalized B-score (activity score, 25-100; higher = stronger inhibition) at 10 µM; hit rate 1.2% among 310,000;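 active means ratio plate-corrected score three or more library SD toward inhibition, starting fluorescence score within five deviations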;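 further: score derived from kinetic fluorescence span divided by baseline fluorescence per well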
MEKK3 PB1 HTS: modulators of MEKK3-MEK5 PB1 binding, primary screen, biochemical, wildtype MEKK3, multiplex bead flow cytometry, Alexa488-MEK5; Mitogen-activated protein kinase kinase kinase 3 (Homo sapiens), Q99759; bead-based flow cytometry, Alexa488-MEK5 binding to MEKK3; actives lie on both sides; 0 = blocked by unlabeled MEK5, 100 = vehicle; binding response (% of control), % at 10 µM; hit rate 1.4% among 290,000;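 active means binding response more than 3 SD above or below the average of its plate-row segment, actives on both sides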;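 further: Alexa488 bead fluorescence after subtracting the streptavidin-only scavenger bead signal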
Target sequence (Q99759 whole entry, looked up): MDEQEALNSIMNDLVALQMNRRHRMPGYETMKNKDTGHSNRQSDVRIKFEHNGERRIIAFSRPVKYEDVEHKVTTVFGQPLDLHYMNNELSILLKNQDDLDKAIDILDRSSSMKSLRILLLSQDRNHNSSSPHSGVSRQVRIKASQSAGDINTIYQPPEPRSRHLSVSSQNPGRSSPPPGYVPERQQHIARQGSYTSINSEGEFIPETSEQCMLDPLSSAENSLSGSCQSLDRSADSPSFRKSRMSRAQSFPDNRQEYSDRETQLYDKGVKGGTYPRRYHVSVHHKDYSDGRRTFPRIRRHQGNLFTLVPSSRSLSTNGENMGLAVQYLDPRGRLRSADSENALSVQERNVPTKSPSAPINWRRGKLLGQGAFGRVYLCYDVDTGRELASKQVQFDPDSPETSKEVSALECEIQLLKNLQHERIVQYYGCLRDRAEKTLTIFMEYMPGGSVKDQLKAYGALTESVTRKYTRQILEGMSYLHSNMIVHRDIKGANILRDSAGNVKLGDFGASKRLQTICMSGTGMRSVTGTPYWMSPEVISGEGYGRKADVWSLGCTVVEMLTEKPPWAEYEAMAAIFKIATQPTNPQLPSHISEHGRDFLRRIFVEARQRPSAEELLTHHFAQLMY
MEKK2wt PB1 HTS: modulators of MEK5 binding to wildtype MEKK2, primary screen, biochemical, multiplex bead flow cytometry, Alexa488-MEK5 | Mitogen-activated protein kinase kinase kinase 2 (Homo sapiens), Q9Y2U5 | Alexa488-MEK5 binding to MEKK2 WT; actives lie on both sides | binding response (% of control), % at 10 µM | hit rate 1.1% among 290,000 | AID 1531, 2009; in the data active means binding response below about 67% or above about 130%
MEKK2 mut-MEK5: MEK5 binding signal on mutant MEKK2 PB1, primary screen, biochemical, multiplex bead flow cytometry, Alexa488-MEK5. Alexa488-MEK5 binding to MEKK2 mutant. percent response, % at 10 µM. hit rate 0.35% among 290,000; in the data active means percent response above about 24%, passing the limit was not always enough
TMEM16A reconf: TMEM16A chloride channel inhibitors, confirmation, cell-based, re-confirmation. HEK293 TMEM16A/YFP-H148Q, iodide quench fluorescence; ionomycin added to raise cell calcium. shares compounds with TMEM16A inh. inhibition, % at 10 µM. hit rate 39% among 2,300;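 active means mean duplicate percent inhibition, scaled so buffer wells are 0 and the reference blocker 100, over three buffer SD above buffer mean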
HEK293 Ca mobil: calcium mobilization in TMEM16A/YFP HEK293 cells, confirmation, counter-screen for TMEM16A inhibitor project. shares compounds with TMEM16A inh. Fluo4 calcium mobilization. calcium response (% of ionomycin), % at 10 µM. hit rate 2% among 2,300. AID 652231, 2013;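 active means duplicate-averaged calcium signal over 20% of the ionomycin maximum, relative to buffer baseline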;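 further: each well's signal is peak minus trough fluorescence divided by its pre-addition baseline; 0% = buffer wells and 100% = ionomycin wells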
Parental YFP cnt: iodide YFP quench changes in parental YFP-HEK293, counter-screen for TMEM16A inhibitor project, cell-based | YFP ratio F(max-min)/F0 at 10 µM | ionomycin | shares compounds with TMEM16A inh | 2,300 tested, under 10 active;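 active means yellow fluorescent protein signal ratio exceeding the buffer control mean by over 5 SD of those controls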;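 further: ratio is mean of duplicate wells from kinetic YFP trace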
ClC-1 rat inh: ClC-1 chloride channel inhibition, selectivity assay for TMEM16A inhibitor project, cell-based, voltage-dependent ClC-1; 2,300 tested, under 10 active; ratio percent, % at 10 µM; shares compounds with TMEM16A inh; AID 652236, 2013; CHO ClC-1-YFP, iodide influx fluorescence quench; iodide control reads 0, buffer control 100;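 active means duplicate-mean ratio percent above the mean of iodide-only control wells, which defines zero, plus 5 of their SD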;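 further: higher percent means stronger block of ClC-1 iodide influx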
* = called active by the depositor; i = inactive; x = no result given. Only some compounds are listed: those with a hit (about 3.4% of all), similar ones and a draw of the others.

SMILES	NTR1 ag	ANO1 activ	TMEM16A inh	MEKK3 PB1 HTS	MEKK2wt PB1 HTS	MEKK2 mut-MEK5	TMEM16A reconf	HEK293 Ca mobil	Parental YFP cnt	ClC-1 rat inh
Cc1nc2ccccc2n1Cc1ccc(Cl)cc1	3	i	25*	100	106	4	42%*	i	-1.1	-26
Cc1ccc(Sc2ncccc2COC(=O)Nc2ccccc2)cc1	1	i	100*	102	100	-3	i	i	-1.1	0
COc1ccc(NC(=O)Cc2cccs2)c(OC)c1	0	i	i	103	111	4	x	x	x	x
CC(Oc1ccc(C(=O)c2ccccc2)cc1)C(=O)Nc1ccc(S(N)(=O)=O)cc1 (stereo unspecified)	2	i	100*	95	97	-3	54%*	i	-0.7	-6
O=C(COC(=O)c1ccc(O)cc1)Nc1cccc(S(=O)(=O)N2CCCCC2)c1	3	i	25*	91	89	-9	i	i	-1.1	-20
Cc1nc(C)c(-c2csc(Nc3ccc(F)cc3)n2)s1	10	i	25*	101	106	1	21%*	i	-1	-6
O=C(NC(Cc1ccccc1)C(=O)NCc1ccccn1)c1ccco1 (stereo unspecified)	1	i	25*	84	83	-9	i	i	-1	-2
Cc1cc(=O)oc2cc(OCC(=O)Nc3ccccc3C(N)=O)c(Cl)cc12	1	i	i	100	98	2	x	x	x	x
O=S(=O)(NCCCN1CCOCC1)c1ccc2ccccc2c1	1	i	i	98	100	0	x	x	x	x
Cc1cccc(NC(=O)c2ccc(S(=O)(=O)N3CCOCC3)cc2)c1C	0	i	i	103	99	1	x	x	x	x
Cc1cc(C(=O)COc2ccccc2C(N)=O)c(C)n1CC1CCCO1 (stereo unspecified)	4	i	100*	103	101	-3	20%*	i	-0.81	-33
CC(C)OC(=O)C1C2C=CC3(CN(Cc4cccs4)C(=O)C13)O2 (stereo unspecified)	1	i	100*	108	101	3	i	i	-0.98	-14
COC(=O)c1ccc(C(=O)OC)c(NS(C)(=O)=O)c1	1	i	25*	79	82	-6	i	i	-0.96	-11
Cc1nc(SCC(=O)NC(C)(C#N)C2CC2)c2c(-c3cccs3)csc2n1 (stereo unspecified)	4	i	i	94	96	-3	x	x	x	x
FC(F)(F)c1cccc(NC(=S)NNC(=S)Nc2cccc(C(F)(F)F)c2)c1	31	x	i	102	107	-5	x	x	x	x
CN1/C(=C\C=C2/SC(=S)NC2=O)C(C)(C)c2ccccc21	-2	i	i	99	83	-7	x	x	x	x
COc1ccc(CCN(C)C(=O)c2ccc(C)c(S(=O)(=O)N3CCCCC3)c2)cc1OC	-1	i	x	x	x	x	x	x	x	x
Nc1cc(S(=O)(=O)N2CCCCC2)ccc1Oc1ccccc1	4	i	25*	98	96	-2	16%*	i	-1	-9
COc1ccc(OC)c(C(c2c(O)nc(SC)[nH]c2=O)c2c(O)nc(SC)[nH]c2=O)c1	0	i	i	99	98	1	x	x	x	x
O=C(CCC1CCCC1)c1c(O)c2ccccc2oc1=O	-1	i	100*	107	109	3	34%*	58%*	-0.94	-38
O=C(COC(=O)c1ccc(Cl)c(S(=O)(=O)N2CCCCC2)c1)NCC1CCCCC1	0	i	x	x	x	x	x	x	x	x
CC(CCCC(C)(C)O)NCc1cn[nH]c1-c1ccc2c(c1)OCO2 (stereo unspecified)	-1	i	i	101	100	4	x	x	x	x
O=C(CNC(=O)c1cccs1)Nc1ccc2c(c1)OCCO2	-1	i	i	x	x	x	x	x	x	x
Cc1cccc(CN2C(=O)N/C(=C/c3ccc(C)s3)C2=O)c1	-1	i	i	88	81	-2	i	i	-0.84	8
O=C(Nc1ccccc1)Nc1cccc(C(F)(F)F)c1	1	i	i	111	106	0	x	x	x	x
SMILES	NTR1 ag	ANO1 activ	TMEM16A inh	MEKK3 PB1 HTS	MEKK2wt PB1 HTS	MEKK2 mut-MEK5	TMEM16A reconf	HEK293 Ca mobil	Parental YFP cnt	ClC-1 rat inh
CC(C)(C)c1ccc(OCc2ccc(C(=O)Nc3cccnc3)o2)cc1	14	i	25*	101	96	-2	25%*	i	-0.99	-14
Cc1ccc(CSCC(=O)N(CCC(C)C)c2c(N)n(Cc3ccccc3)c(=O)[nH]c2=O)cc1	0	i	i	x	x	x	x	x	x	x
CCCN(CCC)CCN1C(=O)C2C(C(=O)Nc3cccc(SC)c3)C3C=CC2(O3)C1C(=O)NC1CCCCC1 (stereo unspecified)	1	i	100*	104	106	4	i	i	-1.1	-1
O=S(=O)(Nc1ccc(Cl)cc1)c1ccc2c(c1)CCO2	1	i	25*	103	103	-1	i	i	-0.93	-8
Cc1nc(NC(=O)c2ccccc2)sc1-c1csc(NCc2ccccc2)n1	3	i	i	88	102	-7	x	x	x	x
CN(CCOc1ccccc1)CC(=O)Nc1ccc([N+](=O)[O-])cc1Cl	4	i	25*	89	82	-15	19%*	i	-1.1	-8
COc1ccc(NC(=O)CSc2nc3nc(-c4cccs4)cc(C(F)(F)F)c3c(=O)[nH]2)c(OC)c1	9	i	i	106	100	0	x	x	x	x
COc1ccc(CCNc2oc(COc3ccc(Br)cc3)nc2C#N)cc1OC	8	i	100*	95	93	-2	i	i	-0.96	-18
CC(=O)c1c(C)[nH]c(C(=O)OCC(=O)N2CCc3ccccc3C2)c1C	2	i	x	x	x	x	x	x	x	x

Screens from PubChem.
